These results are taken from PubChem BioAssay (EPA / NIEHS).

Assay [1] deals with rat Monoamine Oxidase, MAO-A, Central (MAOAC), gene 29253. As to the kind of experiment: NVS_ENZ_rMAOAC: NovaScreen (NVS) Enzymatic Assay for rat Monoamine Oxidase, MAO-A, Central (MAOAC) (AID 2283243).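 Also: potency refers to inhibition seen as signal drop below DMSO baseline.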 The method, boiled down: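 Steps: rat brain protein extract dosed with test chemical (25 uM, duplicate, primary); incubated 1.5 h; radiolabelled product separated from substrate and counted. Signal loss versus DMSO scored as inhibition.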

Assay [2] concerns the target sheep Cyclooxygenase-1 (Cox1), PTGS1 (gene 443551) (UniProt P05979). The experiment in a line: NVS_ENZ_oCOX1: NovaScreen (NVS) Enzymatic Assay for sheep Cyclooxygenase-1 (Cox1) (AID 2283239).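 Also: actives reduce cyclooxygenase activity so potencies are for inhibitors.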 The method, boiled down: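 Cell-free colorimetric assay of enzyme activity in a native extract of ovine seminal vesicles. Absorbance was read 0.66 hour after compound addition. Loss of signal relative to the DMSO negative control was scored, with actives from the 25 uM duplicate primary screen retested in concentration series.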

Assay [3] deals with human Adrenergic, Beta 1 Receptor (Adrb1), ADRB1 (gene 153) (UniProt P08588). As to the kind of experiment: NVS_GPCR_hAdrb1: NovaScreen (NVS) G Protein-Coupled Receptor Assay for human Adrenergic, Beta 1 Receptor (Adrb1) (AID 2283258). The method, boiled down: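 Cell-free radioligand displacement on receptor from human neuroepithelioma cells; 2 h after dosing, filter-based scintillation counting. Primary screen in duplicate at 25 uM, actives retested in concentration series; loss of signal vs DMSO baseline.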

Assay [4] has as its target guinea pig Opioid, Kappa 1 Receptor (OpiateK), OPRK1 (gene 100135587) (UniProt P41144). The experiment in a line: NVS_GPCR_gOpiateK: NovaScreen (NVS) G Protein-Coupled Receptor Assay for guinea pig Opioid, Kappa 1 Receptor (OpiateK) (AID 2283252).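 Also: radioligand displacement from kappa opioid receptor in guinea pig cerebellar membranes; active means reduced radioligand binding relative to DMSO.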 The method, boiled down:
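Signal is scintillation counts of filter-trapped radioligand bound to guinea pig cerebellar membrane receptor, measured 2 hours post-dosing. Activity is loss of binding versus DMSO, first at 25 uM in duplicate, then as concentration series for actives.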

For assay [5], the target named is human Adenosine A1 Receptor (AdoRA1), ADORA1 (gene 134) (UniProt P30542). The experiment in a line: NVS_GPCR_hAdoRA1: NovaScreen (NVS) G Protein-Coupled Receptor Assay for human Adenosine A1 Receptor (AdoRA1) (AID 2283254). The method, boiled down: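 Membranes from human cortical tissue were incubated with radioligand and test chemical for 1 hour, then filtered and counted. Activity was taken as signal loss relative to DMSO, screened at 25 uM in duplicate before concentration-response follow-up.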

Assay [6] has as its target guinea pig Leukotriene D4 Receptor (LTD4), CYSLTR1 (gene 100135514) (UniProt Q2NNR5). The experiment in a line: NVS_GPCR_gLTD4: NovaScreen (NVS) G Protein-Coupled Receptor Assay for guinea pig Leukotriene D4 Receptor (LTD4) (AID 2283248). The method, boiled down:
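Radioligand displacement on guinea pig lung membranes, 1 h incubation, filtration and scintillation counting; DMSO as negative control. Duplicate 25 uM primary screen, then singleton concentration-response up to 50 uM.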

Assay [7] concerns the target rat Monoamine Oxidase, MAO-B, Central (MAOBC), Maob (gene 25750) (UniProt P19643). The experiment in a line: NVS_ENZ_rMAOBC: NovaScreen (NVS) Enzymatic Assay for rat Monoamine Oxidase, MAO-B, Central (MAOBC) (AID 2283238). The method, boiled down: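 Compounds were first tested in duplicate at 25 uM against MAO-B from rat brain tissue; those passing the inhibition threshold were retested in concentration series up to 50 uM. Radiodetection by scintillation counting at 1.17 h, analysed against DMSO baseline.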

The target of assay [8] is human Adrenergic, Alpha 2c Receptor (Adra2C), ADRA2C (gene 152) (UniProt P18825). The experiment in a line: NVS_GPCR_hAdra2C: NovaScreen (NVS) G Protein-Coupled Receptor Assay for human Adrenergic, Alpha 2c Receptor (Adra2C) (AID 2283259). The method, boiled down:
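Radioligand binding on Sf9-expressed receptor membranes, 1 h after chemical dosing, filter-based scintillation read-out. Loss of binding fitted positively versus DMSO; primary duplicate screen at 25 uM, actives retested in concentration series.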

For assay [9], the target named is rat Monoamine Oxidase, MAO-B, Peripheral (MAOBP), Maob (gene 25750) (UniProt P19643). As to the kind of experiment: NVS_ENZ_rMAOBP: NovaScreen (NVS) Enzymatic Assay for rat Monoamine Oxidase, MAO-B, Peripheral (MAOBP) (AID 2283242).
Assay [10] has as its system bovine Angiotensin II Receptor Type 2 (AT2), gene 407157. As to the kind of experiment: NVS_GPCR_bAT2: NovaScreen (NVS) G Protein-Coupled Receptor Assay for bovine Angiotensin II Receptor Type 2 (AT2) (AID 2283240). The procedure, abridged: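 Radioligand displacement on bovine cerebellar membranes, 1 hour incubation, filter-based scintillation counting; loss of signal vs DMSO. Duplicate single-point screen at 25 uM, then concentration-response to 50 uM maximum.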

For assay [11], the system named is guinea pig Leukotriene B4 Receptor (LTB4), gene 100379538. The experiment in a line: NVS_GPCR_gLTB4: NovaScreen (NVS) G Protein-Coupled Receptor Assay for guinea pig Leukotriene B4 Receptor (LTB4) (AID 2283247). The method, boiled down: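 Radioligand displacement on guinea pig spleen membranes, filter-based scintillation counting 2 h after dosing. Primary duplicate single point at 25 uM; hits over threshold (e.g. 30% inhibition) run in concentration-response up to 50 uM, DMSO baseline.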

For assay [12], the target named is human Serotonin, 5-Hydroxytryptamine Receptor 7 (5HT7), HTR7 (gene 3363) (UniProt P34969). The experiment in a line: NVS_GPCR_h5HT7: NovaScreen (NVS) G Protein-Coupled Receptor Assay for human Serotonin, 5-Hydroxytryptamine Receptor 7 (5HT7) (AID 2283255).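 Also: hits reduce specific radioligand binding relative to DMSO.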 The procedure, abridged: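 Radioligand displacement on membranes from CHO cells expressing human 5HT7, 1 h incubation, filter-based scintillation counting. Primary screen used a single 25 uM concentration in duplicate; actives were followed up in concentration series.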

Assay [13] deals with human Serotonin, 5-Hydroxytryptamine Receptor 6 (5HT6), HTR6 (gene 3362) (UniProt P50406). As to the kind of experiment: NVS_GPCR_h5HT6: NovaScreen (NVS) G Protein-Coupled Receptor Assay for human Serotonin, 5-Hydroxytryptamine Receptor 6 (5HT6) (AID 2283253). The method, boiled down: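 Radioligand binding to 5HT6 in HEK293-derived membranes, cell-free, 1 h after dosing; bound ligand measured by filter-based scintillation counting. Primary screen in duplicate at 25 uM; actives retested in concentration series.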

SMILES strings stand for the structures. Inconclusive results are not listed. The source made the active and inactive calls. The calls were made as follows: active = hit-call score of the fitted dose curve at least 0.9, where 1 is the maximum; inconclusive = response in the unintended direction; inactive = score below 0.9.

sheep Cyclooxygenase-1 (Cox1), PTGS1 (gene 443551), sequence (P05979 whole entry, looked up): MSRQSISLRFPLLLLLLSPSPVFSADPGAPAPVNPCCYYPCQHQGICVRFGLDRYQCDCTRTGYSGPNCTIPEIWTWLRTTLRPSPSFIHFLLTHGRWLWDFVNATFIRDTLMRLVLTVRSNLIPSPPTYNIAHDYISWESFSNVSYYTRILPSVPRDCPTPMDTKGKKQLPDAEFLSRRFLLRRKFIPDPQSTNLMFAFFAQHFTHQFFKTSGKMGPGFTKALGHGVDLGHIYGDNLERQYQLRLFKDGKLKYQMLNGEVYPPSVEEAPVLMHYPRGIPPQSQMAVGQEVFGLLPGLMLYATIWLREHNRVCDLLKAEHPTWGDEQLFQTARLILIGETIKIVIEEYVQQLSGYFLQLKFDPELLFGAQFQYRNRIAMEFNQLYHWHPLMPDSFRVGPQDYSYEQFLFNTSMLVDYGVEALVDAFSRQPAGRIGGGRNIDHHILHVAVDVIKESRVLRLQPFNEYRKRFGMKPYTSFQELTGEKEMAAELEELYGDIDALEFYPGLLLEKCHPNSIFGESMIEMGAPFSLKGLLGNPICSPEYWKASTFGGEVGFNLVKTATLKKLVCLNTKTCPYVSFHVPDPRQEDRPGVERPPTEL
rat Monoamine Oxidase, MAO-B, Central (MAOBC), Maob (gene 25750), sequence (P19643 whole entry, looked up): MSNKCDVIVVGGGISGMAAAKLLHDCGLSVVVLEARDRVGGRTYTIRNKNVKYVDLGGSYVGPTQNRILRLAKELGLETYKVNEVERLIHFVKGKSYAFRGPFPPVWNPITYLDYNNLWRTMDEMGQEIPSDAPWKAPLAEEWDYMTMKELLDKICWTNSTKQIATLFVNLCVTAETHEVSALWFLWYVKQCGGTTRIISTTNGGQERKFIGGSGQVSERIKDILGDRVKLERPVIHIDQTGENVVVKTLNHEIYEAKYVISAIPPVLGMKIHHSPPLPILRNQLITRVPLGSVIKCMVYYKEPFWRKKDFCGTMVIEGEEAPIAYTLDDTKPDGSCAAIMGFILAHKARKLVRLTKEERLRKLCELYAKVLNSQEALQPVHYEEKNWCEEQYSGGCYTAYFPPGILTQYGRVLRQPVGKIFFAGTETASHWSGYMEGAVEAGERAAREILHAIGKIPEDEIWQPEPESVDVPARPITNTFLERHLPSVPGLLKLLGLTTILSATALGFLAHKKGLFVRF
guinea pig Leukotriene D4 Receptor (LTD4), CYSLTR1 (gene 100135514), sequence (Q2NNR5 whole entry, looked up): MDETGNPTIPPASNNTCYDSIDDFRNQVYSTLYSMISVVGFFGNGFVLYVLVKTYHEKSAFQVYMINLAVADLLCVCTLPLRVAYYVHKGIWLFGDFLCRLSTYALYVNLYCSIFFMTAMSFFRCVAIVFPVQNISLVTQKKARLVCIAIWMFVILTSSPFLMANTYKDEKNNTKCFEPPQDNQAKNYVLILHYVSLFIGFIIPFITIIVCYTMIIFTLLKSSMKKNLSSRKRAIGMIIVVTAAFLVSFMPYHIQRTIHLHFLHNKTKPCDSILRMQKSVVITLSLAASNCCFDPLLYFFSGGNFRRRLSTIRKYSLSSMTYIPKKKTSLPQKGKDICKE
human Adrenergic, Alpha 2c Receptor (Adra2C), ADRA2C (gene 152), sequence (P18825 whole entry, looked up): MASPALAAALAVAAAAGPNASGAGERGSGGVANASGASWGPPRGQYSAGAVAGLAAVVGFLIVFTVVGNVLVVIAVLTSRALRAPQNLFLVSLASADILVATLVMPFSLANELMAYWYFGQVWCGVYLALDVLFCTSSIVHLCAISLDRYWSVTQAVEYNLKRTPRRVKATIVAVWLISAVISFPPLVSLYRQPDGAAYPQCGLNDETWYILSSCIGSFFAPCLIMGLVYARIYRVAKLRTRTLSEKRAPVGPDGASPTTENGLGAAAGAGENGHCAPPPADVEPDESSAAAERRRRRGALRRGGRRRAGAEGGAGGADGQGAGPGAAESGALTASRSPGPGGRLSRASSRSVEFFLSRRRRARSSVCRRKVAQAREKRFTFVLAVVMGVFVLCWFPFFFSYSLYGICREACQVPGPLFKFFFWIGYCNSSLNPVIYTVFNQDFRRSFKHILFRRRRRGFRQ
human Adenosine A1 Receptor (AdoRA1), ADORA1 (gene 134), sequence (P30542 whole entry, looked up): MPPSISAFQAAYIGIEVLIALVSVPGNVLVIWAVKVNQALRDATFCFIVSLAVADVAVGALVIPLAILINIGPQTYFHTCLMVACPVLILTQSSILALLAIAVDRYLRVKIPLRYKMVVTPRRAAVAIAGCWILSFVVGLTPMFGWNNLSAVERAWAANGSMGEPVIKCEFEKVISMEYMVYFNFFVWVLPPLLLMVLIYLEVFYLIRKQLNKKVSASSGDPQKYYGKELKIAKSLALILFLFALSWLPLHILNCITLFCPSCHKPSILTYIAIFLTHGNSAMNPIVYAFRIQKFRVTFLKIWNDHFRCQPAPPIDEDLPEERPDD
guinea pig Opioid, Kappa 1 Receptor (OpiateK), OPRK1 (gene 100135587), sequence (P41144 whole entry, looked up): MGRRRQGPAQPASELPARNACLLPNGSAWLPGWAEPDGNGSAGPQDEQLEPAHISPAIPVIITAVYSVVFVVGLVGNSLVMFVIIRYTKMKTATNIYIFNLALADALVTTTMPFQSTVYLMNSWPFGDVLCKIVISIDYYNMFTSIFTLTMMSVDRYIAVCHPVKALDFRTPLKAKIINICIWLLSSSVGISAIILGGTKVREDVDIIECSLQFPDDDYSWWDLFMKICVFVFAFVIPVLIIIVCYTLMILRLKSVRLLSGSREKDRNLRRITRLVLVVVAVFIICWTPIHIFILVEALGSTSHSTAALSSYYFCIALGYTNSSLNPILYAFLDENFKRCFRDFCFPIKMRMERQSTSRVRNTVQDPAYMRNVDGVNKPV
human Serotonin, 5-Hydroxytryptamine Receptor 6 (5HT6), HTR6 (gene 3362), sequence (P50406 whole entry, looked up): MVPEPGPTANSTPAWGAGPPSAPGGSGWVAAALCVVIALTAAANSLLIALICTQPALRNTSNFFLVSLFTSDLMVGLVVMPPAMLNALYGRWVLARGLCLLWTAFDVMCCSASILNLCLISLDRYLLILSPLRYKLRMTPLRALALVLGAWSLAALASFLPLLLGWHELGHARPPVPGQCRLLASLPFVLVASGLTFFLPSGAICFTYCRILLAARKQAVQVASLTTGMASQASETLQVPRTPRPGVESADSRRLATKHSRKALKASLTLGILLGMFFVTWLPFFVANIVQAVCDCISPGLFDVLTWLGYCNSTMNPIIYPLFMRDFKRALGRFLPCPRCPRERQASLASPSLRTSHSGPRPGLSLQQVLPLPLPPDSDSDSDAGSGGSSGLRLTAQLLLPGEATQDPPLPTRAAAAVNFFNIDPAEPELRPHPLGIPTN
rat Monoamine Oxidase, MAO-B, Peripheral (MAOBP), Maob (gene 25750), sequence (P19643 whole entry, looked up): as the sequence (P19643 whole entry, looked up) above
human Serotonin, 5-Hydroxytryptamine Receptor 7 (5HT7), HTR7 (gene 3363), sequence (P34969 whole entry, looked up): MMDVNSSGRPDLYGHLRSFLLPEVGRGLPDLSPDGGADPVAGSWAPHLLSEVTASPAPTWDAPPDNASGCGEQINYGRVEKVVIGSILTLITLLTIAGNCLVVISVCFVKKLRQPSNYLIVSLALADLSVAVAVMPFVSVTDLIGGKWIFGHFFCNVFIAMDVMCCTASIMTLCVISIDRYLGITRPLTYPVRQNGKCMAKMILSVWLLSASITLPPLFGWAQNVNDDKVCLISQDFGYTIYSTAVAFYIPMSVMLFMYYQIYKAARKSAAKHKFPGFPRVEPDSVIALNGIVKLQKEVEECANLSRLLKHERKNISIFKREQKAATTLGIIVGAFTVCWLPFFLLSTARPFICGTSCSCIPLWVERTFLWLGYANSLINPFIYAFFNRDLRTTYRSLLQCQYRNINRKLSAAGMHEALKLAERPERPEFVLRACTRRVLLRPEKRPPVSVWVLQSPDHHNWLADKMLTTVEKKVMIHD
human Adrenergic, Beta 1 Receptor (Adrb1), ADRB1 (gene 153), sequence (P08588 whole entry, looked up): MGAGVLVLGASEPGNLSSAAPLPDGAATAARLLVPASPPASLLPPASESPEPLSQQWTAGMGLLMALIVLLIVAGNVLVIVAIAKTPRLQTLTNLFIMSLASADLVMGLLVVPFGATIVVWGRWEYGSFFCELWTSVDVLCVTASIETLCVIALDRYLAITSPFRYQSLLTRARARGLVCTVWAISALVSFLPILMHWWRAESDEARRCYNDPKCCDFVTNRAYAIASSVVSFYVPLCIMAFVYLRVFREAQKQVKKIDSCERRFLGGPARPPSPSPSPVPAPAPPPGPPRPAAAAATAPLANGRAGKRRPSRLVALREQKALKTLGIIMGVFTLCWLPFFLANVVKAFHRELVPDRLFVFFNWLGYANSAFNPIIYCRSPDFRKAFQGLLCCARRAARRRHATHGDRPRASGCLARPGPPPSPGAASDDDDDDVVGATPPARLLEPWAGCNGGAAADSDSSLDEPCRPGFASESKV

Regarding `Nc1ccc([N+](=O)[O-])cc1Cl`, the AC50 in assay [1] is 15.1 µM (active).

As for `O=c1[nH]c2ccccc2c(=O)o1`, in assay [2], the AC50 was 4.96 µM (active).

On to `CCOP(=S)(Oc1ccc([N+](=O)[O-])cc1)c1ccccc1` (stereo not drawn), for which the compound was called inactive in assay [3].

Turning to `Nc1ccc2ccccc2c1`, in assay [1], the AC50 was 19.4 µM (active).

For `Cc1cc(C)c(C(=O)P(=O)(c2ccccc2)c2ccccc2)c(C)c1`, the results for the concentration at half-maximal activity (AC50) in assay [4] and in [5] were 25 µM (active) and 36 µM (active), respectively.

`ClC(Cl)c1ccccc1`: the compound was classed as inactive in [6].

Turning to `CCCCCCCc1ccc(O)cc1`, the AC50 in [7] was 25 µM (active). Further, in assay [8], the outcome was inactive.

Turning to `CCN(CC)c1ccccc1`, the call in assay [9] was inactive.

Turning to `O=c1ssc(Cl)c1Cl`, the result in assay [2] was inactive.

For `Cc1ccc(N)cc1N`, the outcome in [10] was inactive.

Consider `O=C(O)C1C(C(=O)O)C2(Cl)C(Cl)=C(Cl)C1(Cl)C2(Cl)Cl` (stereo not drawn), for which the AC50 in assay [11] was 2.88 µM (active).

For the compound `Nc1cc2c3c(c1)C(c1ccccc1)=N[C@@H](NC(=O)c1cccnc1)C(=O)N3CC2`, the AC50 in assay [2] was 15.1 µM (active). In assay [12], the call was inactive.

Consider `Nc1ccc(Cl)cc1`, for which, in [2], the outcome was inactive.

Turning to `CCNc1nc(Cl)nc(NC(C)(C)C)n1`, the compound was called inactive in assay [5].

For `[N-]=[N+]=[N-]`, the compound was classed as inactive in assay [7].

With `CCOP(=S)(OCC)SCSCC`, the call in assay [2] was inactive.

As for `CC1(C)CN=C(NN=C(/C=C/c2ccc(C(F)(F)F)cc2)/C=C/c2ccc(C(F)(F)F)cc2)NC1`, the AC50 in [2] is 5.74 µM (active); in assay [8], 8.95 µM (active).

As to `c1nc[nH]n1`, the outcome in assay [6] was inactive.

With `Cc1ccc(O)cc1C`, the AC50 in assay [7] is 47 µM (active).

In the case of `c1ccc2c(c1)Nc1ccccc1S2`, the AC50 in [1] is 9.71 µM (active).

Regarding `CCC(C)(C)c1ccc(O)cc1`, in assay [11], the AC50 was 25 µM (active). For the same compound, the compound was classed as inactive in assay [13].

For `CCCCOCCOP(=O)(OCCOCCCC)OCCOCCCC`, the AC50 in [4] was 16.5 µM (active).

For the compound `CC(C)(C)OOC(C)(C)C`, the half-maximal activity concentration (AC50) in assay [7] is 13.1 µM (active).

As a reminder, the AC50 is the concentration at which the activity in the assay is half-maximal.
